TEAD-YAP block – TEAD-YAP interaction inhibition, primary screen, TEAD-YAP interaction inhibitor project, luminescence, HEK-TIYL cells | AID 1259422, 2018 | inhibition, % at 9.12 µM | TEAD-Gal4/YAP UAS-luciferase luminescence | hit rate 1.4% among 640,000; in the data active = inhibition above about 32%;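 also: 0% = median of test compound wells and 100% = reference inhibitor wells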
GPR151 ag – activators of human GPR151, primary screen, cell-based, PathHunter beta-arrestin, luminescence; G-protein coupled receptor 151 (Homo sapiens), Q8TDV0; PathHunter beta-arrestin GPR151 cells; activation, % at 11.2 µM; hit rate 1% among 650,000; AID 1508602, 2020; in the data active = activation above about 4.9%;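 also: 0% = median of compound wells and 100% = cells with positive control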
MITF primary – MITF inhibitors, primary screen, biochemical, AlphaScreen, human. AID 1259374, 2018. AlphaScreen MITF homodimerization, bead proximity signal. Microphthalmia-associated transcription factor (Homo sapiens), O75030. hit rate 0.91% among 650,000. inhibition, % at 2.6 µM; in the data active = inhibition above about 50%;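 also: 0% = vehicle wells with protein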
Target sequence (O75030 whole entry, looked up): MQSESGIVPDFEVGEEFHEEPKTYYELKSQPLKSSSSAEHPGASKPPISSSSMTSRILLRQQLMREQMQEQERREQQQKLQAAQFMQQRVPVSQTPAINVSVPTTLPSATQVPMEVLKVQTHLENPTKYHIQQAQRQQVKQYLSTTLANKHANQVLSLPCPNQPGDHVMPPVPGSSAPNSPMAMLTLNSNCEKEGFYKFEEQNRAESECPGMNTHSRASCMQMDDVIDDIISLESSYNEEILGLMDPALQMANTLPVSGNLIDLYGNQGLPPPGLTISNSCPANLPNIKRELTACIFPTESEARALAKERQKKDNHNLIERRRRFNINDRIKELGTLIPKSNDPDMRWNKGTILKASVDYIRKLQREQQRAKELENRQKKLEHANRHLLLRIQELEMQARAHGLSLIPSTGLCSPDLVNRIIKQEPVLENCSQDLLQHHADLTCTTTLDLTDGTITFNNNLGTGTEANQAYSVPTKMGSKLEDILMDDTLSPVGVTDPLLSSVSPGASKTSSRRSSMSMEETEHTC
FBW7 activator – FBW7 E3 ligase activators, primary screen, biochemical, AlphaScreen, human; normalized activity (activation), % at 26.1 µM; F-box/WD repeat-containing protein 7 (Homo sapiens), Q969H0; hit rate 0.13% among 650,000; AlphaScreen FBW7–phospho-cyclin E peptide binding, activator screen; in the data active = normalized activity above about 1.9%;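 also: purified mutant Fbw7 with reduced substrate affinity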
The depositor's hits bear a star. In the library only some 3.5% were active in any assay of this set; here they are far more common.

SMILES	TEAD-YAP block	GPR151 ag	MITF primary	FBW7 activator
Cc1ccc(C(=O)N/N=C/c2ccc([N+](=O)[O-])s2)cc1	26.3	0.5	-4.0	0.0
CNC(=O)OCc1ccc(-c2ccc(C)cc2)o1	-26.1	-0.5	0.6	-0.8
CCC(=O)Nc1nc2c(s1)C(=O)CC(c1ccccc1)C2 (stereo unspecified)	52.1*	-0.3	-3.1	-0.1
O=C(N/N=C/c1c(O)ccc2ccccc12)c1cccnc1	81.1*	-0.2	70.3*	-0.3
Oc1ccc(Nc2nccn3c(-c4ccc5ccccc5c4)cnc23)cc1	1.2	0.3	9.9	0.2
COc1ccc(-c2cncc3ccc(C(=O)N[C@@H](C)c4ccccc4)nc23)cc1	49.5*	-1.4	-12.9	0.1
COc1cc(/C=C2\SC(=S)N(CCCC(=O)O)C2=O)ccc1O	62.0*	1.8	4.7	0.0
CCCc1ccc(C(=O)Nc2cnc3ccccc3c2)cc1	70.4*	-5.2	11.7	0.0
O=Cc1cc(Cl)ccc1OCCOc1ccccc1	-48.0	-1.0	-3.0	0.4
Cc1cccc(OC(=O)c2ccc([N+](=O)[O-])cc2)c1	-1.7	-0.4	3.1	0.0
O=C(N/N=C/c1cc(Cl)ccc1O)c1cncc(Br)c1	7.2	-0.5	62.9*	0.0
O=c1c2sc(=S)n(Cc3ccco3)c2nc(SCc2cccc(F)c2)n1-c1ccccc1	0.5	-0.2	3.5	-0.1
O=C(Nc1cccnc1)c1nn2c(C(F)(F)F)cc(-c3ccco3)nc2c1Br	-1.6	0.1	0.7	0.0
CC(=O)N1CCN(Cc2cccc(Cl)c2Cl)CC1	-3.4	0.7	-4.7	-0.1
COc1cc(N=Cc2c(O)n(-c3ccccc3F)c(=O)[nH]c2=O)cc(OC)c1	-23.1	1.3	11.7	0.4
Cc1ccc(-c2nnc(N3CCN(C(=O)c4ccco4)CC3)c3ccccc23)cc1	26.1	0.5	-2.9	2.3*
O=C1NC(=Nc2ccc(O)cc2)S/C1=C\c1cccc(O)c1	56.9*	0.6	7.0	-0.3
CCCN(CCC)C1=CC(=O)C(C)=CC1=O	2.2	-2.0	65.3*	-0.2
Cc1cccc(C(=O)Nc2sc3c(c2C(=O)O)CCCC3)c1	69.9*	-6.3	0.1	-0.1
COc1ccc(CNC(=O)c2cc(-c3ccc(O)cc3)on2)cc1	38.5*	-0.3	3.2	-0.1
COc1ccc(-c2nc(NCCc3ccc(O)cc3)c3ncn(C(C)C)c3n2)cn1	64.5*	-1.1	4.7	0.0
COc1cc(C2C=C(c3ccc4c(c3)OCO4)Nc3ncnn32)cc(OC)c1OC (stereo unspecified)	64.2*	1.1	1.4	-0.1
COc1ccc2occ(C(=O)c3oc4ccc(Cl)cc4c3N)c2c1	57.0*	-0.8	-10.1	0.0
CCOC(=O)Cn1c(C(=O)OCC)cc2oc(C)cc21	-0.9	-1.5	0.8	-0.1
COc1ccc(-c2cncc3ccc(C(=O)NCc4ccccc4)nc23)cc1	68.3*	-1.2	-6.9	-0.1
SMILES	TEAD-YAP block	GPR151 ag	MITF primary	FBW7 activator
OCC[n+]1c(-c2ccccc2)csc1Nc1ccccc1	-21.5	-0.2	11.3	-0.2
COc1ccc(-c2nc3ncnc(NCc4cccc(C(F)(F)F)c4)c3[nH]2)cn1	53.7*	0.4	13.1	-0.2
COCCCNCCOCCOc1ccc(C)cc1[N+](=O)[O-]	5.6	-0.2	30.4	-0.1
CC1=CC(C)(C)N(C(=O)c2ccc(NS(C)(=O)=O)cc2)c2ccc(C)cc21	58.5*	1.1	2.0	0.0
O=C(Nc1cccc(O)c1)c1cc(C2CC2)on1	83.8*	-5.0	-4.0	0.1
COC(=O)c1ccc(-n2c(C)cc(C(=O)COC(=O)c3ccccc3C=O)c2C)cc1	7.0	-0.7	11.9	0.0
COc1ccccc1NC(=O)Cn1cnc2sc(C(=O)NC3CCCC(C)C3C)c(C)c2c1=O (stereo unspecified)	-9.6	-1.5	11.9	2.0*
COc1cc2nc(Nc3nc4ccccc4n3C)nc(NCCCN3CCCC3=O)c2cc1OC	-5.6	-2.3	0.2	-0.1
COc1ccc(NC(=S)NCC(O)c2ccccc2)c(OC)c1 (stereo unspecified)	11.9	-0.3	2.8	0.2
COC(=O)c1ccc2nc(-c3ccc(F)cc3)cn2c1	41.9*	-8.5	2.5	0.0
Cn1nc(-c2ccc(Cl)cc2)cc1NC(=O)CCl	46.1*	-1.5	-1.3	-0.1
Oc1c(C(Nc2cccc(Cl)c2)c2ccccn2)ccc2cccnc12 (stereo unspecified)	62.3*	-0.7	45.0	-0.2
CCN1CCN(Cc2ccc3cccnc3c2O)CC1	29.4	3.1	94.1*	-0.7
O=C(OCc1ccccc1)N1CCN2C(=O)[C@H]3CCCN3C(=O)[C@H]2C1	-5.5	1.7	-0.6	-0.4
OCCN1CCN(C(c2cccs2)c2ccc3cccnc3c2O)CC1 (stereo unspecified)	87.1*	0.7	25.8	-0.4
CC1=C/C(=C\c2c(O)n(Cc3ccco3)c(=S)[nH]c2=O)C(C)=N1	6.3	0.9	83.5*	-0.7
CCOC(=O)N1CCN(C(=O)C2CC23CCN(Cc2nc4ccccc4s2)CC3)CC1 (stereo unspecified)	2.8	-1.2	7.0	-0.1
COCCOC(=O)C1=C(C)NC2=C(C(=O)CC(c3ccccc3)C2)C1c1ccc(OCc2ccccc2)cc1 (stereo unspecified)	-9.8	-0.4	8.6	3.4*
COc1cc2c(C(=O)O)c(C)n(-c3ccccc3)c2c2ccccc12	13.8	1.8	-2.3	0.1
O=C(c1ccc2cncc(-c3ccccc3)c2n1)N1CCCCC1	49.5*	-1.0	-15.6	-1.0
Cc1nc2sc(C(=O)c3cccs3)c(N)c2c(C)c1C	-26.2	0.2	-12.2	0.0
Cc1oc(C(=O)N2c3ccccc3CC2C)cc1S(=O)(=O)N(C)C (stereo unspecified)	49.2*	-4.0	-2.9	0.3
O=C1c2cccc([N+](=O)[O-])c2C(=O)N1c1ccc(Oc2cccc3ccccc23)cc1	73.7*	1.1	5.8	-0.1
COc1ccc(C)cc1S(=O)(=O)NC1CCCCC1C (stereo unspecified)	-6.4	1.7	-4.7	0.0
Cc1cc(Br)cc(C)c1OCC(=O)NC(C)C	5.3	-0.6	-17.9	-0.3
CCOC(=O)c1cnc2c(OC)cccc2c1NCCOC	42.4*	-0.6	0.2	-0.2
CC(C)c1ccc(NC(=O)c2ccc([N+](=O)[O-])cc2)cc1	-19.7	-1.3	20.9	0.0
COC(=O)C1=C(C)NC(S)=C(C#N)C1c1cccs1 (stereo unspecified)	6.1	-0.9	20.0	0.0
O=C(NCc1ccco1)c1ccc2cncc(-c3cc4ccccc4o3)c2n1	54.2*	0.2	3.3	-0.3
COc1ccc(Cl)cc1-n1c(SCc2cc(=O)n3ccccc3n2)nc2[nH]ncc2c1=O	60.3*	-1.0	5.2	-0.1

Assay outcomes from PubChem BioAssay.
